Measurements as given in PubChem BioAssay (NCATS).
Where “and” joins values, the source holds several entries; their conditions need not be identical. Equal values may be shown once. Records with an inconclusive call do not appear. The source holds several records for some structures; these can differ, active in one and inactive in another. Calls of active or inactive are those of the source. Unless noted, the call rests on the fitted dose curve; in most records, active means well fitted curve in the direction sought with a large enough effect; inconclusive means small, poorly fitted or top-dose-only effect, or another doubt; inactive means no such curve, though single readings can be large; an effect the other way counts as inactive or inconclusive.

Assays:
[1] = qHTS assay for small molecule agonists of the antioxidant response element (ARE) signaling pathway (AID 651741; active means well fitted activation curve with a large enough effect in the signal ratio; the % refers to the signal ratio; further: potency means the concentration at half of the fitted maximal effect; on activation: % of control where 0% means no effect)
How it was run: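 CellSensor ARE-bla HepG2 cells (2,000/well) carrying ARE-driven beta-lactamase, exposed 16 h at 37 C. LiveBLAzer B/G FRET substrate added for 2 h at room temperature; fluorescence intensity read.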

[2] = qHTS assay for small molecule activators of the p53 signaling pathway (AID 651743; active means well fitted activation curve with a large enough effect in the signal ratio, not every such curve was filed as active; the % refers to the signal ratio; further: series mostly up to about 92 µM; % of control where 0% means no effect); details: HCT-116 p53RE-bla, beta-lactamase FRET ratio, 16 h; activation: hits give high values
How it was run: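 p53RE-bla HCT-116 cells carrying a beta-lactamase reporter under p53 response elements were exposed to compounds for 16 hours at 37 C. Reporter activity read as fluorescence after 2 hours at room temperature with LiveBLAzer B/G FRET substrate.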

[3] = qHTS assay for small molecule activators of the nuclear factor-kappa B (NF-kB) signaling pathway (AID 651749; active means well fitted activation curve with a large enough effect in the signal ratio; the % refers to the signal ratio; further: series mostly up to about 77 µM; % of control where 0% means no effect); details: NF-kB-bla ME-180 cells, beta-lactamase FRET ratio, 16 h; hits give high values
How it was run: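 NF-kB-bla ME-180 cells carrying a beta-lactamase reporter under an NF-kB response element, 2,000 cells/well, exposed to compound for 16 hr at 37C; FRET-based beta-lactamase fluorescence read-out of pathway activation.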

[4] = qHTS assay for environmental chemicals that activate the Aryl hydrocarbon Receptor (AhR) signaling pathway (AID 651777); details: 1A2-DRE human hepatoma cells, luciferase, 24 h; activation: hits give high values; further: nearly all actives have a fitted effect of over 15% in size; further: potency means the concentration at half of the fitted maximal effect; on activation: % of control where 0% means no effect
How it was run: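 Human hepatoma 1A2-DRE cells, stably carrying a dioxin response element and CYP1A2 promoter driving luciferase, were exposed to compounds for 24 hr at 37 C and 5% CO2. Luciferase signal was then read after 30 min One-Glo at room temperature.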

[5] = target: Peroxisome proliferator-activated receptor alpha (Homo sapiens) (UniProt Q07869); assay: qHTS assay for small molecule agonists of the peroxisome proliferator-activated receptor alpha (PPARalpha) signaling pathway (AID 651778); details: PathHunter PPARalpha complementation, chemiluminescence, 6 h; hits give high values; further: % of control where 0% means no effect
How it was run: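 Enzyme-fragment complementation assay in which ligand-bound PPARalpha translocates and forms an active enzyme that generates chemiluminescence. Cells were plated overnight, exposed to compound for 6 hr at 37 C, and then given detection reagent for 60 min at room temperature.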

[6] = qHTS assay for small molecule agonists of the antioxidant response element (ARE) signaling pathway measured by Nrf2-dependant transcriptional activity (AID 720636; active means well fitted curve in the direction sought with a large enough effect in the repeat runs; an effect the other way counts as inactive or inconclusive; further: % of control where 0% means no effect)
How it was run: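 ARE-luc HepG2 cells carrying an Nrf2-responsive luciferase reporter were plated in medium with 1% dialyzed FBS, left 6 hr at 37 C to attach, then exposed to compound for 16 hr. Luciferase luminescence was read after ONE-Glo addition.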

[7] = qHTS assay for small molecule agonists of the antioxidant response element (ARE) signaling pathway measured by Nrf2-dependant transcriptional activity - cell viability counter screen (AID 720653; active means well fitted curve in the direction sought with a large enough effect in the repeat runs; an effect the other way counts as inactive or inconclusive; further: on the % scale 0 is the no-effect control and ±100 the full control effect); details: ARE-bla HepG2 viability, CellTiter-Glo ATP luminescence, 16 h; max response: hits give low values
How it was run: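 ARE-bla HepG2 cells treated with compounds for 16 h at 37C; this counter screen measures viability as intracellular ATP by CellTiter-Glo luminescence after 30 min at room temperature.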

[8] = qHTS assay for small molecule disruptors of the mitochondrial membrane potential - 5 hr assay (AID 651755; calls by dose curve; further: nearly all actives have a fitted effect of over 40% in size; further: potency means the concentration at half of the fitted maximal effect)
How it was run: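 HepG2 cells (2,000/well), attached overnight, exposed to compound 5 hr at 37C, then Mito-MPS dye 30 min. Fluorescence read for monomers (490/535 nm) and aggregates (540/590 nm).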

[9] = target: Tumor necrosis factor (Homo sapiens) (UniProt P01375); assay: qHTS assay to identify small molecules that stimulate Tumor Necrosis Factor-alpha (TNF-alpha) secretion (AID 651757; active means well fitted curve in the direction sought with a large enough effect in the signal ratio; the % refers to the signal ratio; further: 0% is about no effect)
How it was run: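 THP-1 cells (3000/well) exposed to compounds 17 hrs at 37 C. Secreted TNF-alpha detected by HTRF with cryptate- and XL665-labeled anti-TNF-alpha antibodies after 3 hr at room temperature.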

[10] = target: Nuclear receptor ROR-gamma (Homo sapiens) (UniProt P51449); assay: qHTS assay for small molecule antagonists of the retinoid-related orphan receptor gamma (ROR-gamma) signaling pathway (AID 651802); further: nearly all actives have a fitted effect of over 60% in size; further: potency means the concentration at half of the fitted maximal effect
How it was run: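 CHO cells with TET-inducible ROR-gamma and RORE-luciferase reporter, dosed then doxycycline-induced. After 16 h at 37C, One-Glo luminescence read; decreased signal indicates antagonism.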

[11] = qHTS assay for small molecule antagonists of the retinoid-related orphan receptor gamma (ROR-gamma) signaling pathway - cell viability counter screen (AID 720652; active means well fitted curve in the direction sought with a large enough effect in the repeat runs; an effect the other way counts as inactive or inconclusive;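 further: compound exposure lasted 16 hr before ATP read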; further: potency means the concentration at half of the fitted maximal effect)
How it was run: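 CHO cells carrying TET-inducible ROR and RORE-luciferase reporter, plated 5 hr, then dosed with compound plus doxycycline. After 16 hr at 37 C, viability read as intracellular ATP by CellTiter-Glo luminescence.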

[12] = target: Arylsulfatase A (Homo sapiens) (UniProt P15289); assay: qHTS screen for enhancers of Arylsulfatase A (ASA1): LOPAC Validation Assay (AID 720538)
How it was run: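 SV40-transformed skin fibroblasts from an MLD patient (ASA-I179S) were treated with compounds for 48h at 37 degree C, then lysed with 0.5mM pNCS final substrate for 14h at room temperature; NaOH stop, fluorescence read (Ex=525 nm; Em=598 nm).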

[13] = qHTS for compounds that reverse cellular toxicity of Amyloid beta (A-beta) peptide in yeast: LOPAC Validation Assay (AID 720559);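 further: plate controls were DMSO for no effect and equimolar ferric chloride plus clioquinol rescue for full effect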
How it was run: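 Yeast cells expressing toxic A-beta were combined with pinned compounds in growth medium and incubated 48 hr at 30 C. Growth was read as absorbance at 600 nm and normalized to DMSO and to an equimolar FeCl3/clioquinol positive control.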

[14] = qHTS for Activators of Parkin Expression: LOPAC Validation Assay (NLuc Reporter) (AID 720572;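 further: 0% = DMSO and 100% = positive control compound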)
How it was run: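 Neuronal cells with a Parkin promoter-driven FLuc/NLuc coincidence reporter were treated 24 h at 37 C in 7-point dose response (LOPAC). NLuc luminescence read after FLuc; signals normalized to DMSO and positive control (100%).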

[15] = qHTS for Activators of Parkin Expression: LOPAC Validation Assay (FLuc Reporter) (AID 720573;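 further: 0% = DMSO and 100% = positive control compounds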)
How it was run: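 Neuronal cell line stably carrying FLuc/NLuc coincidence reporter under Parkin promoter; cells plated 24 h, then compounds added in 7-point dose response for 24 h at 37 C. FLuc luminescence read; normalized to DMSO and positive control (100%).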

[16] = target: T1, Hexokinase-4 (Homo sapiens) + Glucokinase regulatory protein (Homo sapiens) (UniProt P35557+Q14397); assay: qHTS assay for inhibitors of recombinant human GCK-GKRP interaction: Diaphorase-coupled assay (AID 743205)
How it was run: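 GST-GCK (10 nM) with FLAG-GKRP (10 nM), 5 mM glucose and 0.4 mM ATP in pH 7.6 Hepes; compounds preincubated 20 min with substrate. G6PDH/diaphorase coupling converts resazurin to resorufin, read kinetically (ex 525/em 590 nm) for 30 min.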

[17] = target: T1, Hexokinase-4 (Homo sapiens) + Glucokinase regulatory protein (Homo sapiens); assay: qHTS assay for inhibitors of recombinant human GCK-GKRP interaction: ADP-Glo assay (AID 743206);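 further: plate controls were DMSO plus enzyme for no effect and no enzyme for full effect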
How it was run: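 GST-GCK and FLAG-GKRP (15 nM each in the dispensed mix, with 2 uM S6P) react with 0.4 mM ATP and 5 mM glucose (final) in Hepes pH 7.6 for 60 min at room temperature. ADP is measured by ADP-Glo luminescence.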

[18] = qHTS assay to identify small molecules that stimulate interleukin-8 (IL-8) secretion (AID 651758; active means well fitted activation curve with a large enough effect in the signal ratio; the % refers to the signal ratio; further: 0% is about no effect)
How it was run: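 THP-1 cells (2000/well) exposed to compound 16 h at 37 C; secreted IL-8 then detected by HTRF with cryptate- and XL665-labelled anti-IL-8 antibody pair after 1-3 h at room temperature.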

Tumor necrosis factor (Homo sapiens), sequence (P01375 whole entry, looked up): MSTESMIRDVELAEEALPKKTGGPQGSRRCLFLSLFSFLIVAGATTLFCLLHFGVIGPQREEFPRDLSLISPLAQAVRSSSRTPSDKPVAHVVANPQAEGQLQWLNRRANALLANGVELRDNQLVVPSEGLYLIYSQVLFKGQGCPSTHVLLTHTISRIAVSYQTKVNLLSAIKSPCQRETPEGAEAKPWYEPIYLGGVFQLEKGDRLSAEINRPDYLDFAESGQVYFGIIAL
Peroxisome proliferator-activated receptor alpha (Homo sapiens), sequence (Q07869 whole entry, looked up, the tested form may be a part): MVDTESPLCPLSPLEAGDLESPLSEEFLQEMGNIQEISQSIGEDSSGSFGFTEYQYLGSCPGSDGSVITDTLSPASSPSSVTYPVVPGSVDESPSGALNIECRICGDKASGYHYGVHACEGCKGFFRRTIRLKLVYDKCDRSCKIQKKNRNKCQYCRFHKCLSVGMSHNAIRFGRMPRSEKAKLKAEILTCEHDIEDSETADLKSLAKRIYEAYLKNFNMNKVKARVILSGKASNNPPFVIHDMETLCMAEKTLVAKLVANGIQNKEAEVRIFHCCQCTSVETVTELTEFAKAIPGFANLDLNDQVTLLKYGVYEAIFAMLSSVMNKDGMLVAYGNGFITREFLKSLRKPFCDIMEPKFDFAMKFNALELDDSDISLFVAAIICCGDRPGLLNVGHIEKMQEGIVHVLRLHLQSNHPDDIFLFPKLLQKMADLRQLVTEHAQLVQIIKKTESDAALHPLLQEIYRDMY
Nuclear receptor ROR-gamma (Homo sapiens), sequence (P51449 whole entry, looked up): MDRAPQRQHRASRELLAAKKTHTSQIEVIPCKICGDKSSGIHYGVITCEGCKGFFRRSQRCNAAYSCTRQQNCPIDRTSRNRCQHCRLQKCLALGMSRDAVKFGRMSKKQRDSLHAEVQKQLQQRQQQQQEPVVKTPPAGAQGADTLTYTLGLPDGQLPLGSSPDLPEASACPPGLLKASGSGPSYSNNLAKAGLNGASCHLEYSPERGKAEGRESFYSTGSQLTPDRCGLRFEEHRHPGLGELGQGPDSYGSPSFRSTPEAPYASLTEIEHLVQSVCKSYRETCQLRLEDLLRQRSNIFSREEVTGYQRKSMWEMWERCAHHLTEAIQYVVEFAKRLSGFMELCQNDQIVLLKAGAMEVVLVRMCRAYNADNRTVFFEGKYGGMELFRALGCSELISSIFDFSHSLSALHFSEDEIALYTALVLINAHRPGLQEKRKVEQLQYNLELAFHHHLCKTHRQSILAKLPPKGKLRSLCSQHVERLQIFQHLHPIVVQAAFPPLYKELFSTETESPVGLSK
Arylsulfatase A (Homo sapiens), sequence (P15289 whole entry, looked up): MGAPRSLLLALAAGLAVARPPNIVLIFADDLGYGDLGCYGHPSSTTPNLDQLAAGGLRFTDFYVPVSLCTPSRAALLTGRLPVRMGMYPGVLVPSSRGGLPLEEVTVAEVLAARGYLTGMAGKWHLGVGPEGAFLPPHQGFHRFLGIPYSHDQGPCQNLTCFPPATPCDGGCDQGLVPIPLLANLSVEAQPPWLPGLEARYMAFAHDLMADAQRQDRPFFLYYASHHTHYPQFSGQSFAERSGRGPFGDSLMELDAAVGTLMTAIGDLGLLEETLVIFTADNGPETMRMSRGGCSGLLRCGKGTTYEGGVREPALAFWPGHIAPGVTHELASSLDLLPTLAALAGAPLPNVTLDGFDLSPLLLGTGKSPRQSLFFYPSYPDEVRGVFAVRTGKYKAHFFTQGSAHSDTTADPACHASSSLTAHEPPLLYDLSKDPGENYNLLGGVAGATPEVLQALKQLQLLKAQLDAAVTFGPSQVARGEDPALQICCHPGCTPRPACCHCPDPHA
T1 sequence (P35557 whole entry, looked up): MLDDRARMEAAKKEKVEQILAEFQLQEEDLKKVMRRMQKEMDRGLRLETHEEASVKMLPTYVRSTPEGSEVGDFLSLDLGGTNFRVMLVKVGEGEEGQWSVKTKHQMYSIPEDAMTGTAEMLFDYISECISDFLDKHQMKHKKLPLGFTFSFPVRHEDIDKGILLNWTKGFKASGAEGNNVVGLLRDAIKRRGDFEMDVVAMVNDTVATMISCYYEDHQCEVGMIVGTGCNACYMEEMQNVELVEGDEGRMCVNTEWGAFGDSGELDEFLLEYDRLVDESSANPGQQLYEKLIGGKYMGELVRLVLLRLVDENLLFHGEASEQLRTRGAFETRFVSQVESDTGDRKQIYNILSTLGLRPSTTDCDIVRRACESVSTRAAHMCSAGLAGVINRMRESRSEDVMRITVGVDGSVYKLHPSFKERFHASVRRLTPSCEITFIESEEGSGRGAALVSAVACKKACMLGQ
T1 sequence (Q14397 whole entry, looked up): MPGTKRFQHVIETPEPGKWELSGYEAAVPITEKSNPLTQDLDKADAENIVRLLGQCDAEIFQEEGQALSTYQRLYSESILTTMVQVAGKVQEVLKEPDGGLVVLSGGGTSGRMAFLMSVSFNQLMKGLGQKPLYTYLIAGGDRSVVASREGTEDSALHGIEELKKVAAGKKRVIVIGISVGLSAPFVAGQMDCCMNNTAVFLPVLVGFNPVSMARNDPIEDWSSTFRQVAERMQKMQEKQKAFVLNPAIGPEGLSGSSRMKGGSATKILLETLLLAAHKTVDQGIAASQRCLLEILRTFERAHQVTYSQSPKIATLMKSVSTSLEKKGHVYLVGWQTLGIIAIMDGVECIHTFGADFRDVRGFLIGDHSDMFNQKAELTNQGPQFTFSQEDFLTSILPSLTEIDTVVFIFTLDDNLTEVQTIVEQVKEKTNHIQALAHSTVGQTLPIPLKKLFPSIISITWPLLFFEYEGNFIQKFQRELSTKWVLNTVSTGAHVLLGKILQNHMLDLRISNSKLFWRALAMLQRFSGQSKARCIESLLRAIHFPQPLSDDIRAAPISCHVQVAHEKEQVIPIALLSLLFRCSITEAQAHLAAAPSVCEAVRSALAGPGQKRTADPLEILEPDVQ

CCOP(=O)(OCC)O/C(=C/Cl)c1ccc(Cl)cc1Cl
inactive: activation [2] -2.13% and -0.49% | activation [3] -2.44% and -1.58% | activation [4] 3.76% | max response [5] -3.2% and -2.2% | Potency [6] | max response [7] -18.8% and -8.15%
active: Potency [1] 30.6 µM | Potency [4] 50.1 µM

Clc1ccccc1Cl
inactive: activation [3] -0.0325% | Potency [8] | outcome [9] | activation [4] -0.403% | max response [5] -2.32% | Potency [10] | Potency [6] | Potency [11] | max response [7] 1.42%

C[C@@H]1[C@@H]2Cc3ccc(O)cc3[C@@]1(C)CCN2CC1CC1
inactive: Potency [12] | outcome [13] | Potency [14] | outcome [15] | Potency [16] | outcome [17]

COCC(C)N(C(=O)CCl)c1c(C)csc1C (configuration not stated)
active: Potency [1] 15.4 µM
inactive: activation [2] -0.528% | activation [3] -2.83% | activation [4] -1.87% | max response [5] -3.83% | max response [7] -1.95%

CC1OC1P(=O)(O)O (configuration not stated)
inactive: Potency [12]

C[C@]12CCC(=O)C[C@@H]1CC[C@@H]1[C@@H]2CC[C@]2(C)[C@@H](O)CC[C@@H]12
active: Potency [1] 24.3 µM | Potency [10] 26.6 µM
inactive: activation [2] -3.4% and -1.57% | activation [3] 1.2% and 0.597% | outcome [9] | activation [4] -0.925% and -0.613% | max response [5] -1.24% and 0.0043% | Potency [6] | Potency [11] | max response [7] -16.7% and -5.79%

O=Cc1ccco1
inactive: Potency [1] | activation [2] -1.55% | activation [3] -0.614% | Potency [8] | outcome [9] | activation [4] -0.549% | max response [5] -1.43% | Potency [6] | Potency [11] | max response [7] -4.31%

Oc1cc(Cl)c(Cl)cc1Cl
active: Potency [1] 42.2 µM | Potency [8] 47.3 µM | Potency [10] 23.7 µM
inactive: activation [3] 1.51% and -0.218% | activation [4] 3.21% and 2.24% | max response [5] -3.77% and 0.0897% | Potency [6] | Potency [11] | max response [7] 4.14% and 5.09%

COc1ccc2c(c1OC)C(=O)OC2C1c2cc3c(cc2CCN1C)OCO3 (configuration not stated)
inactive: Potency [1] | activation [2] -5.72% | Potency [8] | outcome [9] | Potency [18] | activation [4] 0.0911% | max response [5] -0.464% | Potency [10] | Potency [6] | Potency [11] | max response [7] -15.1%

CC(C)Nc1ccc(Nc2ccccc2)cc1
active: Potency [1] 47.3 µM | Potency [8] 59.6 µM
inactive: max response [5] -3.2% | max response [7] -21.1%

O=[N+]([O-])C(Br)(CO)CO
inactive: activation [3] -3.37% | activation [4] 5.58% | max response [5] 0.217% | max response [7] -12.6%
active: Potency [1] 54.5 µM

O=[N+]([O-])c1ccc(F)c([N+](=O)[O-])c1
inactive: activation [3] -0.0445% | activation [4] 0.408% | max response [5] -10.2% | Potency [6] | max response [7] -6.71%
active: Potency [1] 42.2 µM | Potency [10] 33.5 µM | Potency [11] 59.6 µM

CCCCCl
inactive: Potency [1] | activation [2] -4.24% | Potency [8] | outcome [9] | activation [4] -0.771% | max response [5] -3.81% | Potency [10] | Potency [6] | Potency [11] | max response [7] -3.38%
